This is an account of results in PubChem BioAssay (EPA / NIEHS).

In one test the target is AR (gene 367) (UniProt P10275). The experiment in a line: ACEA_AR_antagonist_80hr: ACEA Biosciences xCELLigence Real-Time Cell Analysis on Androgen Receptor Antagonism for Proliferation (AID 2283787).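 Further: 22Rv1 human prostate cancer cells with growth followed by electrical impedance; hits lower the impedance growth signal relative to DMSO.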 The gist of the method:
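Growth-kinetic antagonist readout in 22Rv1 cells, taken 80 h after continuous compound exposure. Activity fitted as signal loss relative to DMSO negative control.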

A short description of test [1]: ATG_M_19_XSP1: Attagene TRANS-FACTORIAL Multi-Species (XSP1) HepG2 Assay for M19 Transcription Factor (Internal Marker) (AID 2283798). The gist of the method:
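HepG2 cells transiently transfected with multiplexed GAL4-UAS reporter units, dosed 24 h with 3 nM 6-alpha-fluorotestosterone present for partial AR stimulation. Reporter mRNA measured by RT-PCR with capillary electrophoresis; gain-of-signal fitted relative to DMSO.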

Test [2] is described as follows: ATG_M_32_XSP1: Attagene TRANS-FACTORIAL Multi-Species (XSP1) HepG2 Assay for M32 Transcription Factor (Internal Marker) (AID 2283799). The essentials: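 HepG2 cells transiently transfected with multi-species TRANS reporter units, dosed 24 h with 3 nM 6-alpha-fluorotestosterone present. Internal-marker reporter mRNA quantified by RT-PCR and capillary electrophoresis; positive-direction fit versus DMSO.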

Test [3] addresses Peroxisome proliferator-activated receptor gamma (Homo sapiens) (UniProt P37231). Briefly: ATG_hPPARg_XSP1: Attagene TRANS-FACTORIAL Multi-Species (XSP1) HepG2 Assay for human Peroxisome Proliferator-activated Receptor gamma (PPARg) (AID 2283800). The gist of the method:
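HepG2 cells transiently transfected with GAL4-UAS reporter units carrying chimeric NR-Gal4 proteins; 3 nM 6-alpha-fluorotestosterone present. After 24 h dosing, reporter mRNA quantified by RT-PCR and capillary electrophoresis; gain of signal relative to DMSO.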

For test [4], the system named is zebrafish Peroxisome Proliferator-activated Receptor gamma (PPARg), gene 557037. Briefly: ATG_zfPPARg_XSP1: Attagene TRANS-FACTORIAL Multi-Species (XSP1) HepG2 Assay for zebrafish Peroxisome Proliferator-activated Receptor gamma (PPARg) (AID 2283801). The gist of the method: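 HepG2 cells transiently transfected with GAL4-UAS reporter units including a zebrafish PPARg–GAL4 chimera, dosed 24 h with 3 nM 6-alpha-fluorotestosterone present. Reporter mRNA quantified by RT-PCR, FAM labelling, HpaI digestion and capillary electrophoresis; induction versus DMSO.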

For test [5], the target named is mouse Peroxisome Proliferator-activated Receptor gamma (PPARg), Pparg (gene 19016) (UniProt P37238). Briefly: ATG_mPPARg_XSP1: Attagene TRANS-FACTORIAL Multi-Species (XSP1) HepG2 Assay for mouse Peroxisome Proliferator-activated Receptor gamma (PPARg) (AID 2283802). The essentials:
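HepG2 cells transiently transfected with GAL4-UAS reporter units driven by mouse PPARg–GAL4 chimera; 3 nM 6-alpha-fluorotestosterone present. After 24 h dosing, reporter mRNA quantified by RT-PCR, fluorescent labelling and capillary electrophoresis; gain of signal versus DMSO.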

The target in test [6] is frog Thyroid hormone Receptor alpha (TRa), thra-a (gene 397942) (UniProt P15204). The experiment in a line: ATG_frTRa_XSP1: Attagene TRANS-FACTORIAL Multi-Species (XSP1) HepG2 Assay for frog Thyroid hormone Receptor alpha (TRa) (AID 2283804). The gist of the method:
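HepG2 cells transiently transfected with frog TRa-GAL4 chimeric reporter units, dosed 24 hr with 3 nM 6-alpha-fluorotestosterone present; reporter mRNA quantified by RT-PCR, fluorescent labelling and capillary electrophoresis, gain of signal versus DMSO.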

The subject of test [7] is turtle Thyroid Hormone Receptor, alpha (TRa), gene 101949057. The experiment in a line: ATG_trTRa_XSP1: Attagene TRANS-FACTORIAL Multi-Species (XSP1) HepG2 Assay for turtle Thyroid Hormone Receptor, alpha (TRa) (AID 2283806). The essentials:
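HepG2 cells transiently transfected with GAL4-UAS reporter units and chimeric receptor-Gal4 constructs, with 3 nM 6-alpha-fluorotestosterone present. Reporter mRNA was quantified 24 h after dosing by RT-PCR, 6-FAM labelling and capillary electrophoresis; gain of signal versus DMSO.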

Test [8] addresses zebrafish Thyroid Hormone Receptor alpha (TRa), thraa (gene 30670) (UniProt Q98867). Briefly: ATG_zfTRa_XSP1: Attagene TRANS-FACTORIAL Multi-Species (XSP1) HepG2 Assay for zebrafish Thyroid Hormone Receptor alpha (TRa) (AID 2283807). The essentials: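 HepG2 cells transiently transfected with GAL4-UAS reporter units including a zebrafish TRa–Gal4 chimera, dosed 24 h with 3 nM 6-alpha-fluorotestosterone present. Reporter mRNA quantified by RT-PCR and capillary electrophoresis; gain versus DMSO.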

Test [9] in a line: ATG_XTT_Cytotoxicity_XSP1: Cytotoxicity Assessment in the Attagene TRANS-FACTORIAL Multi-Species (XSP1) HepG2 Assay (AID 2283810). The essentials:
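XTT viability readout taken at 24 hours post-dosing in HepG2 liver cells co-treated with 3 nM 6-alpha-fluorotestosterone. Signal loss relative to DMSO controls reflects cytotoxicity.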

Test [10] can be described thus: ATG_M_06_XSP2: Attagene TRANS-FACTORIAL Multi-Species (XSP2) HepG2 Assay for M06 Transcription Factor (Internal Marker) (AID 2283811).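 Further: hits are increases in signal above the DMSO baseline.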 The essentials:
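HepG2, multiplexed reporter transfection; 24 h dosing; AR stimulated with 3 nM 6-alpha-fluorotestosterone + 1.5 nM norgestrel; RNA → RT-PCR → 6-FAM primer extension → HpaI → CE. Positive direction vs DMSO.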

Test [11] relates to turtle Estrogen Receptor (ERa), gene 101933533. Briefly: ATG_trERa_XSP2: Attagene TRANS-FACTORIAL Multi-Species (XSP2) HepG2 Assay for turtle Estrogen Receptor (ERa) (AID 2283812).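 Further: human HepG2 liver cells transiently expressing turtle ERa-Gal4 chimeric receptor; actives raise reporter signal above DMSO so AC50 reflects agonist activity.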 The essentials: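 HepG2 cells transiently transfected with GAL4-UAS reporter units expressing turtle ERa-Gal4 chimera. Reporter mRNA measured after 24 h dosing by RT-PCR, fluorescent labelling and capillary electrophoresis; gain of signal fitted versus DMSO.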

Test [12] concerns the target GAL4 Transcription Factor (Internal Marker), GAL4 (gene 855828) (UniProt P04386). The experiment in a line: ATG_GAL4_XSP2: Attagene TRANS-FACTORIAL Multi-Species (XSP2) HepG2 Assay for GAL4 Transcription Factor (Internal Marker) (AID 2283814).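 Further: GAL4 reporter mRNA background control in MRTU transfected cells not a receptor target.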 The gist of the method: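 HepG2 cells transiently transfected with GAL4-UAS reporter units, stimulated with 3 nM 6-alpha-fluorotestosterone plus 1.5 nM norgestrel, dosed 24 h. Reporter mRNA by RT-PCR/capillary electrophoresis; gain-of-signal fit versus DMSO, background control.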

The nature of test [13]: ATG_M_06_XSP1: Attagene TRANS-FACTORIAL Multi-Species (XSP1) HepG2 Assay for M06 Transcription Factor (Internal Marker) (AID 2283790). The gist of the method: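 Transfected HepG2 multi-reporter system treated 24 h in the presence of 3 nM 6-alpha-fluorotestosterone. The M06 internal marker transcript was quantified by RT-PCR with capillary electrophoresis as a background control, and gain of signal was scored versus DMSO.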

The target of test [14] is human Thyroid hormone Receptor alpha (TRa), THRA (gene 7067) (UniProt P10827). The experiment in a line: ATG_hTRa_XSP1: Attagene TRANS-FACTORIAL Multi-Species (XSP1) HepG2 Assay for human Thyroid hormone Receptor alpha (TRa) (AID 2283805). The essentials:
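HepG2 cells transiently transfected with GAL4-UAS reporter units expressing chimeric NR-Gal4 proteins, dosed 24 hours with 3 nM 6-alpha-fluorotestosterone present. Reporter mRNA measured by RT-PCR and capillary electrophoresis; gain of signal fitted versus DMSO.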

The target of test [15] is zebrafish Thyroid Hormone Receptor beta (TRb), thrb (gene 30607) (UniProt Q9PVE4). Briefly: ATG_zfTRb_XSP1: Attagene TRANS-FACTORIAL Multi-Species (XSP1) HepG2 Assay for zebrafish Thyroid Hormone Receptor beta (TRb) (AID 2283809). The gist of the method: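 HepG2 cells transiently transfected with multiplexed GAL4-UAS reporter units expressing chimeric zebrafish TRb–Gal4. Dosed 24 h with 3 nM 6-alpha-fluorotestosterone present; reporter mRNA measured by RT-PCR, HpaI digestion and capillary electrophoresis; gain of signal versus DMSO.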

In test [16] the target is Estrogen receptor beta (Homo sapiens) (UniProt Q92731). The experiment in a line: ATG_hERb_XSP1: Attagene TRANS-FACTORIAL Multi-Species (XSP1) HepG2 Assay for human Estrogen Receptor (ESR2) (AID 2283788). The essentials: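 Measured endpoint is transcriptional gain of signal from a GAL4-UAS reporter controlled by chimeric ERβ in HepG2 liver cells. Exposure lasts 24 h alongside 3 nM 6-alpha-fluorotestosterone, with DMSO as negative control.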

Test [17] addresses GAL4 Transcription Factor (Internal Marker), GAL4 (gene 855828) (UniProt P04386). The experiment in a line: ATG_GAL4_XSP1: Attagene TRANS-FACTORIAL Multi-Species (XSP1) HepG2 Assay for GAL4 Transcription Factor (Internal Marker) (AID 2283789). The gist of the method: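 HepG2 cells transiently transfected with multiplexed GAL4-UAS reporter units were exposed for 24 h with 3 nM 6-alpha-fluorotestosterone present. Reporter mRNA was quantified by RT-PCR, FAM labelling, HpaI digestion and capillary electrophoresis; background-control readout, gain-of-signal versus DMSO.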

The target of test [18] is human Thyroid hormone Receptor beta (TRb), THRB (gene 7068) (UniProt P10828). Briefly: ATG_hTRb_XSP1: Attagene TRANS-FACTORIAL Multi-Species (XSP1) HepG2 Assay for human Thyroid hormone Receptor beta (TRb) (AID 2283808). The gist of the method:
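HepG2 cells transiently transfected with reporter units driving GAL4-UAS reporters for chimeric NR-Gal4 proteins; 24 h chemical exposure with 3 nM 6-alpha-fluorotestosterone present. Reporter mRNA quantified by RT-PCR and capillary electrophoresis, gain of signal versus DMSO.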

Test [19] addresses Estrogen receptor beta (Homo sapiens) (UniProt Q92731). Briefly: ATG_hERb_XSP2: Attagene TRANS-FACTORIAL Multi-Species (XSP2) HepG2 Assay for human Estrogen Receptor (ERb) (AID 2283813).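 Further: actives raise reporter mRNA above DMSO so AC50 reflects agonist induction.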 The gist of the method: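 HepG2 cells transiently transfected with GAL4-UAS reporter units and chimeric human ERb-Gal4, 24 h exposure. Reporter mRNA quantified by RT-PCR with FAM labelling, HpaI digestion and capillary electrophoresis; gain of signal versus DMSO.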

Results filed as inconclusive are left out. Calls of active or inactive are those of the source. How the source made its calls: active means hit-call score of the fitted dose curve at least 0.9, where 1 is the maximum; inconclusive means response in the unintended direction; inactive means score below 0.9.

Chain of zebrafish Thyroid Hormone Receptor beta (TRb), thrb (gene 30607) (Q9PVE4 whole entry, looked up, the tested form may be a part): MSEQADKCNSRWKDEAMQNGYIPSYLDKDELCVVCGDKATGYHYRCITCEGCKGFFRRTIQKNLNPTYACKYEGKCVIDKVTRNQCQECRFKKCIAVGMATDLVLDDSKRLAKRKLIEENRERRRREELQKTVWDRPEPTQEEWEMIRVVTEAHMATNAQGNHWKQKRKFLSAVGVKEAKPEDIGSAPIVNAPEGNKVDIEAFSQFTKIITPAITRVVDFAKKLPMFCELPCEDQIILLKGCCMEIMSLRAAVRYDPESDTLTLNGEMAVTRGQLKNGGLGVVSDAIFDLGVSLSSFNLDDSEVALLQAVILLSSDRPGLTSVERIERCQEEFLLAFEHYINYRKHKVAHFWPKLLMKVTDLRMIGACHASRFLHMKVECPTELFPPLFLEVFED
Chain of mouse Peroxisome Proliferator-activated Receptor gamma (PPARg), Pparg (gene 19016) (P37238 whole entry, looked up, the tested form may be a part): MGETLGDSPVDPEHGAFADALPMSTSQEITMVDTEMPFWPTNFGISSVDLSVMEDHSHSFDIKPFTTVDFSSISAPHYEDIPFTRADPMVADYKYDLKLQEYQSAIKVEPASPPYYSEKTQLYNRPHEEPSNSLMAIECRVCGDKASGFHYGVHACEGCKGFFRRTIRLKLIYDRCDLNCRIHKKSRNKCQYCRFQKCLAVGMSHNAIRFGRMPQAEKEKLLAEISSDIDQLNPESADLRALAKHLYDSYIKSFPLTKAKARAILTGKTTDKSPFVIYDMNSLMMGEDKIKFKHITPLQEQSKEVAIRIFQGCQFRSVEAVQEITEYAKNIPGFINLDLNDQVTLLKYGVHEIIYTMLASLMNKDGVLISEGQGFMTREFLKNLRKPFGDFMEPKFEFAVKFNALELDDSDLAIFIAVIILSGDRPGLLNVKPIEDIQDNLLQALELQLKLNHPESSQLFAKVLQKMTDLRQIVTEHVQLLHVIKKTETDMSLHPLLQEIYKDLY
Chain of GAL4 Transcription Factor (Internal Marker), GAL4 (gene 855828) (P04386 whole entry, looked up, the tested form may be a part): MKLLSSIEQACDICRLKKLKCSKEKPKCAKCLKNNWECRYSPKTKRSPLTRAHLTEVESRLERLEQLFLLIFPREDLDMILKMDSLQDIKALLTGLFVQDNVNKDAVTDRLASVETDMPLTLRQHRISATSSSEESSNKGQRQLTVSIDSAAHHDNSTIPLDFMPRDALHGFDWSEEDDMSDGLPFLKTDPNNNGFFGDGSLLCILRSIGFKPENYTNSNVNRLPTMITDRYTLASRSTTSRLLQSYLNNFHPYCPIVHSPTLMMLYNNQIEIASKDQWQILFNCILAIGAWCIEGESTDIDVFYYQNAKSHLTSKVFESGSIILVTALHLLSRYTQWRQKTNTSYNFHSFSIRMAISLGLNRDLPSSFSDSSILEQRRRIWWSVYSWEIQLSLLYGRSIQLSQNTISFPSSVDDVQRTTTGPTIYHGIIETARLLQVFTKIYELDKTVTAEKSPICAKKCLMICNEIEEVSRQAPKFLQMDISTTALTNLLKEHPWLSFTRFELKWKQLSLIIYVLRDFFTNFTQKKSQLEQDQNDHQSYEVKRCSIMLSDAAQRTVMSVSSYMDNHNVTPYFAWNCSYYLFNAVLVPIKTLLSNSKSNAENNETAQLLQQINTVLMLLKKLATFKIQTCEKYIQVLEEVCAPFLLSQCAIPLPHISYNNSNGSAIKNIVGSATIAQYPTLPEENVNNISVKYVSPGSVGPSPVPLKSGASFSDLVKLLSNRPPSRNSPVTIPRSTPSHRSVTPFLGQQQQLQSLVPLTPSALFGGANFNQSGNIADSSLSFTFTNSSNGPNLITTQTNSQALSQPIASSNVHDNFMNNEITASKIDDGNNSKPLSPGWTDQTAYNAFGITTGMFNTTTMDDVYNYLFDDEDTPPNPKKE
Chain of frog Thyroid hormone Receptor alpha (TRa), thra-a (gene 397942) (P15204 whole entry, looked up, the tested form may be a part): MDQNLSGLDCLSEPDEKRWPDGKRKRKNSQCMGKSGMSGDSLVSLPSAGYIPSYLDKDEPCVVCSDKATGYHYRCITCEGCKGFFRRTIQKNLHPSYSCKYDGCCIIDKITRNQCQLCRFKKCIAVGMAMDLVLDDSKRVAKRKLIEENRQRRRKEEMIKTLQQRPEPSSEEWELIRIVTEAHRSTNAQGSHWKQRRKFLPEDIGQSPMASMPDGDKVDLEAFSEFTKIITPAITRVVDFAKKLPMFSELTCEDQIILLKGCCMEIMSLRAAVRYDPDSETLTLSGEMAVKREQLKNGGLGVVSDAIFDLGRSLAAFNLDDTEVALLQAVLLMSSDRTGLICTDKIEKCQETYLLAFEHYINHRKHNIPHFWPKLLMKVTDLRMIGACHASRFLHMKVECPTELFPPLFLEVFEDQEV
Chain of zebrafish Thyroid Hormone Receptor alpha (TRa), thraa (gene 30670) (Q98867 whole entry, looked up, the tested form may be a part): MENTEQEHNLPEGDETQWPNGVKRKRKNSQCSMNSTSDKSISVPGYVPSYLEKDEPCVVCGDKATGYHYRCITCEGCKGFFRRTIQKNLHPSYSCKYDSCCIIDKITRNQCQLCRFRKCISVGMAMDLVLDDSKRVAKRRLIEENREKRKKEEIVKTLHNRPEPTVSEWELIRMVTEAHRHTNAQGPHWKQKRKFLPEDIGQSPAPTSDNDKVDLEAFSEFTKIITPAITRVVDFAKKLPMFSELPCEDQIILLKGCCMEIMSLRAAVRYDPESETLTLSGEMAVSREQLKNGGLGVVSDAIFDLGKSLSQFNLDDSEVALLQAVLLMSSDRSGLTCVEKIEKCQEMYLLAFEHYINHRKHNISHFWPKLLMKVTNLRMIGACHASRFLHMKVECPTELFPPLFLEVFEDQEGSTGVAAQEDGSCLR
Chain of Peroxisome proliferator-activated receptor gamma (Homo sapiens) (P37231 whole entry, looked up, the tested form may be a part): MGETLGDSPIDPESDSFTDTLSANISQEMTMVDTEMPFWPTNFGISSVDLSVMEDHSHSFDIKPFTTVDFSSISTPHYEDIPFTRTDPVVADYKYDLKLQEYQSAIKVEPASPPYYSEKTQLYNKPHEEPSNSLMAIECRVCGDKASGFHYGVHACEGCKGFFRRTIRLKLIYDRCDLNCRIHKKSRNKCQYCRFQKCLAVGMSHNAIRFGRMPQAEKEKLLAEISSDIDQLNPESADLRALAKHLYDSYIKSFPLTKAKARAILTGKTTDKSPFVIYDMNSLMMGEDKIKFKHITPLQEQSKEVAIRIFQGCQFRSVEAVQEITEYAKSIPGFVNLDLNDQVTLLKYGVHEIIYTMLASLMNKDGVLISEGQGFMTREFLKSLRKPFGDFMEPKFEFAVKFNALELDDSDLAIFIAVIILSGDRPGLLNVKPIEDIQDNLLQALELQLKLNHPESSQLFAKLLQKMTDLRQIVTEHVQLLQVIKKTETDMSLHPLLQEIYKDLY
Chain of Estrogen receptor beta (Homo sapiens) (Q92731 whole entry, looked up, the tested form may be a part): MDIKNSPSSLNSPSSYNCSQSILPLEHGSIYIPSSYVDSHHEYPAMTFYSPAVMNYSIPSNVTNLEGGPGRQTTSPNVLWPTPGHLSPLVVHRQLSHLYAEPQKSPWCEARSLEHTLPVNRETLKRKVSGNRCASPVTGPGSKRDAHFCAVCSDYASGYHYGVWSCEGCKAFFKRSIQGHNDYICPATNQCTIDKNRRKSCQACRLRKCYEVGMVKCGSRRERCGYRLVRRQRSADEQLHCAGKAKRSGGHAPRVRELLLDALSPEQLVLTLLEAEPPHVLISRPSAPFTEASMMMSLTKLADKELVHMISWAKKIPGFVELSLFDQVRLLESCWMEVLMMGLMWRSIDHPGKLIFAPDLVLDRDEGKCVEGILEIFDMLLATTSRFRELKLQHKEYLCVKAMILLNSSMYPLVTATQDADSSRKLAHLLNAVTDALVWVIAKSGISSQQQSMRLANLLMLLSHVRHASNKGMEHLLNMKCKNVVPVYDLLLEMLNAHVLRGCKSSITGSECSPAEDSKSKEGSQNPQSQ
Chain of human Thyroid hormone Receptor alpha (TRa), THRA (gene 7067) (P10827 whole entry, looked up, the tested form may be a part): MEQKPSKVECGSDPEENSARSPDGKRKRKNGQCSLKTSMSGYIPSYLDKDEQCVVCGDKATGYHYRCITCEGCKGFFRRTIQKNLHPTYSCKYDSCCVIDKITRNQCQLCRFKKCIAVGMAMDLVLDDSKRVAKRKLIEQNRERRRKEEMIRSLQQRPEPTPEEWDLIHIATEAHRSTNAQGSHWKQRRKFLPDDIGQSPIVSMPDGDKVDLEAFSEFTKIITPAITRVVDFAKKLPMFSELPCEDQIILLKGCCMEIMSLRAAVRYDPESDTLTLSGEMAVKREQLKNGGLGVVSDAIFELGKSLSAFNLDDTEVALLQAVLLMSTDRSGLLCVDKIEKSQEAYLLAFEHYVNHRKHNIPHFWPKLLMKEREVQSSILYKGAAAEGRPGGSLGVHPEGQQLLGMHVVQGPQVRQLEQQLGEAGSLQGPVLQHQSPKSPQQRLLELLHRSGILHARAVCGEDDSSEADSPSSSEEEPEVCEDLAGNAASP
Chain of human Thyroid hormone Receptor beta (TRb), THRB (gene 7068) (P10828 whole entry, looked up, the tested form may be a part): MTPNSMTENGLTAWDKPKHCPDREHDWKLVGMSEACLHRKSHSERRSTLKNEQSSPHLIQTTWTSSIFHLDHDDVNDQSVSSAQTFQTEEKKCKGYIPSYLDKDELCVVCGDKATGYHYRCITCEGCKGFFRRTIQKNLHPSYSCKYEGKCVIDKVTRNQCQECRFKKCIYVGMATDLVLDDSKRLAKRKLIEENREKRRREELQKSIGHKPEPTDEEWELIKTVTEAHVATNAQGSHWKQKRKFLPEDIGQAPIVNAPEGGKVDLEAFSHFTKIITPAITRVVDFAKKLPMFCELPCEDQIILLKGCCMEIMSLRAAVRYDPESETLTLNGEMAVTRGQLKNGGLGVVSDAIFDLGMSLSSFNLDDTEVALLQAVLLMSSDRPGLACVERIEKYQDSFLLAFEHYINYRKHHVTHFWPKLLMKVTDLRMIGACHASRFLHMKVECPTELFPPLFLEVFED

As a reminder, the AC50 is the concentration giving half of the maximal activity seen. On to `CCCC1COC(Cn2cncn2)(c2ccc(Cl)cc2Cl)O1` (configuration not stated), for which the AC50 with AR (gene 367) was 76.1 µM (active); in [3] it was 11.8 µM (active); in [5], 56.9 µM (active); in test [11], 64.2 µM (active). Further, the outcome in test [1], in test [2], in test [4], in test [6], in [7] and in test [8] was inactive. Besides, the compound was classed as inactive in test [9], in test [10] and in test [12].
As to `CON(C)C(=O)Nc1ccc(Cl)c(Cl)c1`, the compound was classed as inactive in test [13], in [6], in test [14], in [7], in [8] and in test [15]. In addition, the result in [9] and in test [12] was inactive. For the same compound, the AC50 in test [3] and in test [5] was 100 µM (active) throughout.
Consider `O=C(Nc1ccccc1)Nc1ccnc(Cl)c1`, for which the half-maximal activity concentration (AC50) with AR (gene 367) is 33.4 µM (active).
As for `C=CC1(C)OC(=O)N(c2cc(Cl)cc(Cl)c2)C1=O` (configuration not stated), the compound was called inactive in [16], in test [17], in [13], in [1], in [4] and in test [6]. Moreover, the outcome in test [14], in test [8], in [10], in test [11] and in [19] was inactive. For the same compound, the concentration at half-maximal activity (AC50) was 134 µM (active) in [7], 67.6 µM (active) in test [18] and 51.6 µM (active) in test [15].
On to `CC(C)(C)c1ccc(CSc2cnn(C(C)(C)C)c(=O)c2Cl)cc1`, for which the result in test [16], in [13], in test [4], in test [7], in [8] and in test [15] was inactive. Besides, the compound was called inactive in test [9], in test [10], in test [11], in test [19] and in test [12]. For the same compound, the AC50 was 0.387 µM (active) in [3], 0.585 µM (active) in [5] and 148 nM (active) in test [6].
